{
  "source": "PubChem BioAssay AID1985",
  "about": "(Southern Research Specialized Biocontainment Screening …, 2009)",
  "note": "Out of some 2,300 compounds screened, about 1,000 (43%) were called active. How the calls were made is not given here. So high a share suggests a set chosen from earlier hits. The list shows a part of the results. Where a call stands in place of a potency, no number is given. Potency and affinity values are given separately.",
  "data": [
    {"experiment": "modified counter assay using GFP fluorescence, PhoP regulon inhibitor project, dose response (AID 1985)", "conditions": "S. Typhi, 4 h; series mostly up to 150 µM", "values": [
      {"smiles": "N#Cc1c(/N=C/c2cccs2)sc2c1CCCCC2", "outcome": "inactive"},
      {"smiles": "Cc1cc(C)cc(CSc2nnc(C)c(=O)[nH]2)c1", "outcome": "inactive"},
      {"smiles": "COc1cccc(CNC(=O)C2CCN(S(=O)(=O)c3ccc(C)cc3)CC2)c1", "outcome": "inactive"},
      {"smiles": "CC(=O)NC(c1ccc(Cl)cc1Cl)c1ccc2cccnc2c1O", "note": "(stereo not drawn)", "outcome": "inactive"},
      {"smiles": "Cc1ccc(Cn2c(=N)c(C(=O)NCCN3CCOCC3)cc3c(=O)n4ccccc4nc32)cc1", "outcome": "inactive"},
      {"smiles": "COc1cc2[nH]c(=O)n(Cc3ccc(C(=O)N4CCC(N5CCCCC5)CC4)cc3)c(=O)c2cc1OC", "outcome": "inactive"},
      {"smiles": "O=C(c1cc2c(s1)-c1ccccc1OC2)N1CCc2ccccc2C1", "outcome": "inactive"},
      {"smiles": "CNC[C@@H](CC1CCCCC1)NC[C@H](CC(C)C)NCCc1cccc(C(F)(F)F)c1", "outcome": "inactive"},
      {"smiles": "CS(=O)(=O)N1CC(C(=O)NC2CC2)Oc2ccc(Cl)cc21", "note": "(stereo not drawn)", "outcome": "inactive"},
      {"smiles": "CCCSc1nc2cc(OC)c(OC)cc2c(=N)n1CCCN1CCOCC1", "outcome": "inactive"},
      {"smiles": "CC(C)(C)NC(=O)c1ccc2c3c(cccc13)CC2", "outcome": "inactive"},
      {"smiles": "O=C(CSc1nnnn1C1CCCCC1)N1CCCC1", "outcome": "inactive"},
      {"smiles": "COCCn1nnnc1C(c1cccc(OC)c1OC)N1CCN(C2CCCCC2)CC1", "note": "(stereo not drawn)", "outcome": "inactive"},
      {"smiles": "CC(C)OC(=O)c1cccc(C(=O)Oc2ccc(Br)cc2)n1", "outcome": "inactive"},
      {"smiles": "CCOc1ccc(Cl)cc1/C=N/O", "outcome": "inactive"},
      {"smiles": "O/N=C/C1=C(Cl)c2ccccc2CC1", "outcome": "inactive"},
      {"smiles": "CCOC(=O)Cn1c(=O)oc2cc(S(=O)(=O)NCC3CCCO3)ccc21", "note": "(stereo not drawn)", "outcome": "inactive"},
      {"smiles": "CCOC(=O)C(NC(C)=O)(OCc1ccc(F)cc1)C(F)(F)F", "note": "(stereo not drawn)", "outcome": "inactive"},
      {"smiles": "Cc1nn(Cc2ccccc2Cl)c2sc(C(=O)Nc3ccccc3N3CCOCC3)cc12", "outcome": "inactive"},
      {"smiles": "O=C1SC(c2ccccc2)=C/C1=C\\N1CCCCC1", "outcome": "inactive"},
      {"smiles": "CC(C)C(NS(=O)(=O)c1cccc2nsnc12)C(=O)N1CCn2c1nc1ccccc12", "note": "(stereo not drawn)", "outcome": "inactive"},
      {"smiles": "Nc1[nH]c(=O)ncc1F", "outcome": "inactive"},
      {"smiles": "O=C1c2cccnc2C(=O)N1c1ccccc1-c1ccccc1", "outcome": "inactive"},
      {"smiles": "Cc1ccc2c(c1)c1c(n2CC(O)CN2CCC(C)CC2)CCCC1", "note": "(stereo not drawn)", "outcome": "inactive"},
      {"smiles": "Cc1ccc(-n2c(=O)c3sccc3n(CC(=O)NC3CCCCC3)c2=O)cc1", "outcome": "inactive"},
      {"smiles": "C[N+]1(C)C2CCC1CC(OC(=O)c1ccccc1)C2", "note": "(stereo not drawn)", "outcome": "inactive"},
      {"smiles": "CCN(CC)C(=O)C1CCN(Cc2ccc(Br)cc2)CC1", "outcome": "inactive"},
      {"smiles": "COCCNC(=O)c1cccc(OC2CCN(Cc3ccccc3C)CC2)c1", "outcome": "inactive"},
      {"smiles": "N=c1c(C(=O)NCC2CCCO2)cc2c(=O)n3ccccc3nc2n1Cc1ccc(Cl)cc1", "note": "(stereo not drawn)", "outcome": "inactive"},
      {"smiles": "CCOc1ccc(NC(=O)CN(C)S(=O)(=O)c2cccs2)cc1", "outcome": "inactive"},
      {"smiles": "Cc1ncc(CC(=O)n2cc(C(=O)c3cc(F)ccc3O)cn2)s1", "outcome": "inactive"},
      {"smiles": "CN(C)C(=O)CC12CC3CC(C1)CC(CC(=O)N(C)C)(C3)C2", "outcome": "inactive"},
      {"smiles": "Nc1cc2c3c(cccc3c1)C(=O)N(CCN1CCCC1)C2=O", "outcome": "inactive"},
      {"smiles": "CC[C@H](C)[C@@H](CN[C@H](C)CNC)NCCC(c1ccccc1)c1ccccc1", "outcome": "inactive"},
      {"smiles": "O=C(Cn1c(=O)oc2ccccc21)N1CCN(c2ccc(N3CCOCC3)nn2)CC1", "outcome": "inactive"},
      {"smiles": "CCn1c(O)c(N=NC(=O)CNC(=O)/C=C/c2ccco2)c2ccccc21", "outcome": "inactive"},
      {"smiles": "Cc1c(CCN)ccc2c1[nH]c1ccccc12", "outcome": "inactive"},
      {"smiles": "Cc1c(C=O)c2ccccn2c1C(=O)c1ccccc1", "outcome": "inactive"},
      {"smiles": "O=C(N/N=C/c1c(Cl)nc2ccccn2c1=O)c1cccnc1", "outcome": "inactive"},
      {"smiles": "Oc1ccc(-c2nc3ncccn3c2Nc2ccc3c(c2)OCCO3)cc1", "outcome": "inactive"},
      {"smiles": "CC(C)CC(c1nnnn1Cc1ccco1)N1CCN(c2cccc(Cl)c2)CC1", "note": "(stereo not drawn)", "outcome": "inactive"},
      {"smiles": "COc1cccc(C2=NO[C@@H]3C(=O)N(Cc4ccccc4)C(=O)[C@H]23)c1OC", "outcome": "inactive"},
      {"smiles": "CCOC(=O)/C=C1/N(C)c2ccccc2C1(C)C", "outcome": "inactive"},
      {"smiles": "COc1ccc(/C=N/NC2=NCCCCC2)c(OC)c1", "outcome": "inactive"},
      {"smiles": "Cc1ccc(N/N=C/c2ccncc2)cc1", "outcome": "inactive"},
      {"smiles": "CC(Oc1ccc(/C=N/NC(=O)Cc2cccc3ccccc23)cc1)C(=O)O", "note": "(stereo not drawn)", "outcome": "inactive"},
      {"smiles": "COc1ccc(/C=N/Nc2cc(C)nc3ccccc23)cc1", "outcome": "inactive"},
      {"smiles": "Cc1cc(N/N=C/c2ccc(F)cc2)nc(NCc2ccccc2)n1", "outcome": "inactive"},
      {"smiles": "CCOC(=O)c1c(C)sc2c1N(C(C)=O)c1cc(Cl)ccc1S2", "outcome": "inactive"},
      {"smiles": "CCCC1(c2ccccc2)NC(=O)N(CC(=O)Nc2ccccc2C(F)(F)F)C1=O", "note": "(stereo not drawn)", "outcome": "inactive"},
      {"smiles": "O=C1C2C3C=CC(CC3)C2C(=O)N1/N=C/c1ccc(O)cc1", "note": "(stereo not drawn)", "outcome": "inactive"},
      {"smiles": "CCN(CC)CCn1c(NCc2cc(OC)ccc2OC)nc2ccccc21", "outcome": "inactive"},
      {"smiles": "CCN(CC)S(=O)(=O)c1ccc(/C(O)=C(\\C#N)c2nc3ccccc3n2C)cc1", "outcome": "inactive"},
      {"smiles": "COc1ccc(CNc2nc3ccccc3n2C)c(O)c1", "outcome": "inactive"},
      {"smiles": "Cn1c(-c2ccc(CN3CCCCC3)o2)nc2ccccc21", "outcome": "inactive"},
      {"smiles": "Cc1cccc(NS(=O)(=O)c2ccc3c(c2)OCCO3)c1", "outcome": "inactive"},
      {"smiles": "CC1(C)N=C(N)NC(Nc2cccc(Br)c2)=N1", "outcome": "inactive"},
      {"smiles": "CCN(CC)CC#CC(C)OCOCC#CCOC", "note": "(stereo not drawn)", "outcome": "inactive"},
      {"smiles": "CNc1ccc(SC#N)cc1", "outcome": "inactive"},
      {"smiles": "O=C(CCn1cccc1)Nc1ccc(OC(F)(F)F)cc1", "outcome": "inactive"},
      {"smiles": "NC1=NC2(CCCCC2)n2c(nc3ccccc32)N1", "outcome": "inactive"},
      {"smiles": "COc1ccc(NC2=Nc3ccccc3CC2)cc1", "outcome": "inactive"},
      {"smiles": "Cc1ccc(C(=O)NCC(=O)NCCc2ccc(S(N)(=O)=O)cc2)s1", "outcome": "inactive"},
      {"smiles": "CCN1C(=O)N/C(=C/c2cc(C)n(Cc3ccccc3)c2C)C1=O", "outcome": "inactive"},
      {"smiles": "N=c1ccccn1CC(O)COc1ccccc1", "note": "(stereo not drawn)", "outcome": "inactive"},
      {"smiles": "Cc1c(Cl)cccc1NC(=O)C1CCN(S(C)(=O)=O)CC1", "outcome": "inactive"},
      {"smiles": "Cc1ccc(N(C(=O)c2sc(C)nc2C)C(C(=O)NCc2ccco2)c2ccccc2)cc1", "note": "(stereo not drawn)", "outcome": "inactive"},
      {"smiles": "Fc1cccc(Cl)c1CSc1ccc(-c2ccco2)nn1", "outcome": "inactive"},
      {"smiles": "CC(=O)Nc1ccc(NC(=O)CSc2ccc(-c3ccco3)nn2)cc1", "outcome": "inactive"},
      {"smiles": "Cc1cccc(OCC(=O)Nc2nonc2NC(=O)COc2cccc(C)c2)c1", "outcome": "inactive"},
      {"smiles": "COc1ccccc1NC(=O)Cn1c(=O)n(CCc2c[nH]c3ccccc23)c(=O)c2cccnc21", "outcome": "inactive"},
      {"smiles": "Cc1ccc(C)c(NC(=O)CSc2nnc([C@@H](N)Cc3c[nH]c4ccccc34)o2)c1", "outcome": "inactive"},
      {"smiles": "CC(C)CC(=O)N1CCN(C(=O)CCC2CCCC2)CC1", "outcome": "inactive"}
    ]}
  ]
}
